For one experiment, the target named is Torsin-1A (Homo sapiens) (UniProt O14656). Kind of experiment: torsin A binders from cell lysate, primary screen, small-molecule microarray, wild-type, 635/667 nm (AID 1149). The note with it: COS7 hTOR1A-WT lysate, 635 nm fluorescence, higher = more signal.
Chain of Torsin-1A (Homo sapiens) (O14656 whole entry, looked up): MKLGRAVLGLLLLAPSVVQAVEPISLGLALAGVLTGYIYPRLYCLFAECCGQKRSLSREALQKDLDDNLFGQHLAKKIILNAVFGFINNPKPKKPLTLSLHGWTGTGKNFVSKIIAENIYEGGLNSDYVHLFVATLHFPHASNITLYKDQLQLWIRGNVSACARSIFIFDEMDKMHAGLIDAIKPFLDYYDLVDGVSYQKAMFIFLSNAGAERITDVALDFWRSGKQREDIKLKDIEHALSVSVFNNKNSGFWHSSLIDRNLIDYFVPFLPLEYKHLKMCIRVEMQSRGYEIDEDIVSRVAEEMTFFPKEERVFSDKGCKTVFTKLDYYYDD
Turning to `O=P(NCC1(CC2(c3ccccc3)CO2)CC1)(c1ccccc1)c1ccccc1` (stereo unspecified), the composite z-score was -0.87.
Molecule `CCOC(=O)C1=CC[C@@H](c2ccccc2)N(S(=O)(=O)c2ccc(C)cc2)[C@H]1c1ccc(C#N)cc1` had a composite z-score of -0.0412.
Regarding `COc1cc(NN2C(C(O)c3ccccc3)C=CC3C(=O)N(c4ccccc4)C(=O)C32)cc(OC)c1OC` (stereo unspecified), the composite z-score came to 0.179.
Still for that read-out and setting: as for `Cn1c2c(c3ccccc31)C(=O)C1NC2C=CC1(C)C(=O)OCc1ccccc1` (stereo unspecified), the figure is -0.327; as for `Cc1ccc(S[C@]2(C(=O)NCCN3CCOCC3)CC(=O)N(C3CCCCC3)[C@@H]2c2ccc(CO)cc2)cc1`, 0.18.
Still for that read-out and setting: as for `COCCOC(=O)N1C(=O)[C@@]2(c3cc(C#CC4=CCCCC4)ccc31)[C@H](c1ccc(OCCO)cc1)N1[C@H](c3ccccc3)[C@H](c3ccccc3)OC(=O)[C@H]1[C@@H]2C(=O)Nc1nc2ccccc2s1`, the figure is -0.0779.

The target is the same in the next experiment. In words: small-molecule binders of mutant TOR1A in lysate, primary screen, cell lysate, small-molecule microarray, COS7 lysate, 635/667 nm fluorescence (AID 1150).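 Further: score pools 667 nm emission and signal to noise measuring lysate protein binding.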 As to conditions: COS7 hTOR1A mutant lysate, 635 nm fluorescence, higher = more signal.
`C[N+](C)(C)CCCCNC(=O)[C@H]1C[C@H]2C(=O)N3CCC[C@H]3C(=O)N2[C@H]1c1ccc(O)cc1`: the composite z-score came out at 1.66.
Still for that read-out and setting: for `O=S(=O)(NCCCO)c1ccc(Br)cc1` the value was 0.783.
Same read-out and setting: for `Cc1ccc(S(=O)(=O)N2CC(C(=O)O)=CCC2c2ccccc2)cc1` (stereo unspecified) the value was -0.307; for `C=CCOC(=O)[C@H]1[C@@H]2C(=O)O[C@@H](c3ccccc3)[C@@H](c3ccccc3)N2[C@@H](c2ccc(OCCOC(=O)[C@@H]3C[C@@H]4C(=O)NCC(=O)N4[C@@H]3c3ccc(O)cc3)cc2)[C@]12C(=O)Nc1ccc(I)cc12`, 1.18; for `CC(=O)NCCCC[C@@H]1NC(=O)[C@@H]2C[C@H](C(=O)NCCCCCC[N+](C)(C)C)[C@H](c3cccc(OCCO)c3)N2C1=O`, 1.43.
On the same count and under the same terms, for `C/C=C/[C@H](CCn1cc([C@H](O)c2ccccc2)nn1)[Si](C)(C)c1ccc(OC)cc1` the value was -0.57; for `CCCNC(=O)[C@@]1(C)c2ccccc2C(=O)N(Cc2cc(C(F)(F)F)cc(C(F)(F)F)c2)[C@H]1c1ccc(CO)cc1`, -0.216; for `C=C(CCCC)/C(=C/C[C@H](OC(C)=O)c1ccc(CO)o1)c1cc(C(=O)OC)ccc1OC`, -0.0953.
As to `C=CCCN(CC#C[C@H]1Oc2ccccc2S(=O)(=O)N2CCC[C@@H]12)S(=O)(=O)c1ccc(C)cc1`, the composite z-score was -0.109.
Still for that read-out and setting: as for `CN1C(=O)C2C=CC(C(O)C(c3ccccc3)c3ccccc3)N(Nc3ccccc3)C2C1=O` (stereo unspecified), the figure is 0.585; as for `O=C1OCCC/C=C\[C@H]2OC34C=CCN(CCN5CCOCC5)C(=O)[C@H]3N(CCO)C(=O)[C@@H]4C12` (stereo partly specified), -0.506.
On the same count and under the same terms, as for `COCCOC(=O)N1C(=O)[C@@]2(c3cc(C#CC4(O)CCCCCC4)ccc31)[C@H](c1ccc(O)cc1)N1[C@H](c3ccccc3)[C@H](c3ccccc3)OC(=O)[C@H]1[C@@H]2C(=O)N1CCc2cc(OC)c(OC)cc2C1`, the figure is -0.0551; as for `COCCn1c(C(=O)N2CCCC2)cc2c1C[C@H]1CN(C(=O)c3ccccc3)[C@@](Cc3ccc(OC)cc3)(C(=O)OC)[C@@H]21`, 1.29.
On the same count and under the same terms, as for `Cc1cc(C)c(C(O)C2C=CC3C(=O)NC(=O)C3N2Nc2ccccn2)c(C)c1` (stereo unspecified), the figure is 0.736; as for `CC(c1ccccc1)C(O)C1C=CC2C(=O)N(Cc3ccccc3)C(=O)C2N1n1cnnc1` (stereo unspecified), 0.358; as for `O=C(NCC(O)CO)[C@@]1(Cc2ccccc2)N=C(c2ccc(OCCCO)cc2)O[C@H]1c1ccccc1` (stereo partly specified), 1.23.
Turning to `CC(c1ccccc1)C(O)C1C=CC2C(=O)N(c3ccccc3)C(=O)C2N1Nc1ccccc1F` (stereo unspecified), the composite z-score was 0.0393.
In the case of `C=CC[C@@]1(C(=O)NCc2ccccc2)N=C(c2ccc(OCCCO)cc2)O[C@@H]1c1ccccc1CN=[N+]=[N-]`, the composite z-score stood at 0.287.
The same measure, in the same setting: as for `C=CCN1C(=O)[C@]2(Cc3ccccc31)N=C(c1ccc(OCCCO)cc1)O[C@@H]2c1ccccc1`, the figure is 0.512; as for `CCCCC(=O)N(Cc1ccccc1F)[C@@H]1CC(C(=O)NCCO)=C[C@H](Oc2c(I)cc(CO)cc2OC)[C@H]1O`, 0.769; as for `Cc1c(NC(=O)/C(C#N)=C/C=C/c2ccccc2)c(=O)n(-c2ccccc2)n1C`, 0.426.
The same measure, in the same setting: for `CC(C)(C)OC(=O)CC[C@]1(C(=O)NCC(O)CO)N=C(c2ccc(OCCCO)cc2)O[C@H]1c1ccccc1CN=[N+]=[N-]` (stereo partly specified) the value was 2.06.
As to `CCCC[C@@H]1C[C@H]1[C@@H](NC(=O)c1ccco1)c1ccccc1`, the composite z-score was -1.3.
On the same count and under the same terms, for `NC(=O)NCC#Cc1ccc2c(c1)[C@]1(C(=O)N2)[C@H](c2ccccc2OCCO)N2[C@H](c3ccccc3)[C@H](c3ccccc3)OC(=O)[C@H]2[C@@H]1C(=O)N1CCCCCCC1` the value was 1.28; for `C=C(COC)C(=O)CC[C@H](OC(=O)c1cccnc1)c1ccccc1OCCO`, 0.698.
